# This is part of a sample that, as a whole, favours compounds with a hit. Of some 83,000 tested, about 20% had one in any assay.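 The test compound was applied at a single concentration to cells in 96-well plates for 48 hours, and percent growth was recorded.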 Calls of active or inactive are those of the source. Rule for the calls: active = growth percent below 10; inactive = the rest.
# System: 786-0 renal
# Test: NCI-60 one-dose screen, 48 h (100 = growth as untreated, 0 = no growth, -100 = all killed)
# Settings: 10 µM unless noted
row,SMILES,growth
1,Fc1ccc(-c2nnc(-c3c(-c4ccc(F)cc4)nc4ncccn34)o2)cc1,93.1% (inactive)
2,S=c1[nH]nc2sc3ccccc3n12,111% (inactive)
3,Clc1ccc2nc(Cl)c3ccccc3c2c1,46.8% (inactive)
4,CCOC(Cc1c(N)[nH]c(=S)[nH]c1=O)OCC,109% (inactive)
5,COc1ccc(-c2nnc(COc3ccc(NC(=O)Nc4cc(C(F)(F)F)cc(C(F)(F)F)c4)cc3F)o2)cc1,16.2% (inactive)
6,Clc1cccc(Cc2cn3cc(-c4ccccc4)nc3s2)c1,68.9% (inactive)
7,ClC1=C(Cl)C(Cl)=C(Cl)C1=C/C=C/c1ccccc1,-71.3% (active)
8,O=[N+]([O-])c1cnc(Sc2ccncn2)c([N+](=O)[O-])c1,106% (inactive)
9,O=C(N1CCC(CN=c2cc3n(-c4ccc(Cl)cc4)c4ccccc4nc-3cc2Nc2ccc(Cl)cc2)CC1)N1CC1,-93.2% (active)
10,COc1cc(/C=C2\CCC/C(=C\c3ccc(OCC4CO4)c(OC)c3)C2=O)ccc1OCC1CO1 (centres undefined),65.2% (inactive)
11,COc1ccc(-n2nnc(C(=O)O)c2-c2cc(OC)c(OC)c(OC)c2)cc1,99.7% (inactive)
12,Nc1nc(N)c([N+](=O)[O-])c(=O)[nH]1,110% (inactive)
13,Oc1[nH]c2ccccc2c1/C=c1/ccc2c(c1)N=C(c1cc(F)cc(F)c1)N=2,64.2% (inactive)
14,O=c1ccn(C2CCCO2)c(=O)[nH]1 (centres undefined),109% (inactive)
15,COc1ccc2nc3cc(Cl)ccc3c(Nc3cc(C(C)C)c(O)cc3C)c2c1,35.5% (inactive)
16,COc1ccc(-c2cnnn2-c2cc(OC)c3c(c2)OCO3)cc1,42.3% (inactive)
17,CC1=CC(=O)C(C(C)=Nc2ccccc2Cl)C(=O)O1 (centres undefined),114% (inactive)
18,O=[P@@]1(c2ccccc2)O[C@H](COCc2ccccc2)[C@@H](OCc2ccccc2)[C@H](OCc2ccccc2)[C@H]1NCc1ccccc1,13.9% (inactive)
19,COc1ccc(-c2noc(N)c2-c2cc(OC)c3c(c2)OCO3)cc1,59.7% (inactive)

row,SMILES,growth
1,CN(C)c1nc(-c2ccco2)n2nc(-c3ccco3)cc2n1,97.2% (inactive)
2,COc1cccc(C2C(C#N)=C(N)Oc3cc(OC)ccc32)c1 (centres undefined),29.9% (inactive)
3,c1cnc2ccc3ncccc3c2c1,103% (inactive)
4,O=C(c1ccccc1)c1ccco1,101% (inactive)
5,CCOC(=O)C1=NN(c2ccc(Cl)cc2)C2C3N(c4ccc(Cl)cc4)N=C(C(=O)OCC)N3c3ccccc3N12 (centres undefined),95.6% (inactive)
6,Cc1cc(NC(=O)c2ccc(N)cc2)ccc1N=Nc1ccc2c(O)c(N=Nc3ccc(Cl)c(S(=O)(=O)O)c3)c(S(=O)(=O)O)cc2c1,110% (inactive)
7,O=C(Nc1cccc(C(F)(F)F)c1)Nc1ccc(OCc2nnc(-c3ccc(Cl)cc3)o2)c(F)c1,84.2% (inactive)
8,CCN1C(=O)c2ccc3c4c(ccc(c24)C1=O)C(=O)N(CCCNCc1ccccc1OC)C3=O,-51.5% (active)
9,C=C1c2c(C)nn(-c3ccc(C#CCOC4OC(CO)C(O)C(O)C4O)cc3)c2N(C)C23C[C@H]1C1(C)c4c(C)nn(-c5ccc(C#CCOC6OC(CO)C(O)C(O)C6O)cc5)c4N(C)C(C)(C[C@H]12)C3 (some centres undefined),17.2% (inactive)
10,O=C(Nc1ccc(OCc2nnc(-c3ccccc3)o2)c(F)c1)Nc1ccc(Cl)c(C(F)(F)F)c1,53.2% (inactive)
11,O=C(/C=C/c1ccccc1Cl)c1ccc(O)cc1,85% (inactive)
12,O=C(Nc1ccncc1)C(=O)c1cn(S(=O)(=O)c2cccc(F)c2)c2ccccc12,61.7% (inactive)
13,COc1cc(/C=C/C(=O)c2ccc(F)cc2)ccc1OCCCCCOc1cc2c(cc1OC)C(=O)N1CCCC1C=N2 (centres undefined),-43.3% (active)
14,O=C(/C=C/c1ccc(O)c(O)c1)N1CCN(c2ccc(Cl)cc2)CC1,73.1% (inactive)
15,O=C(OCCBr)c1ccc(Cl)c([N+](=O)[O-])c1,102% (inactive)
16,COc1ccc2c(c1)/C(=C\c1c[nH]c3ccc(F)cc13)C(=O)N2,96.5% (inactive)
17,Cc1cc(C(=O)O)c(C)cc1C(=O)O,101% (inactive)
18,O=C1/C(=N/O)CCc2ccccc21,111% (inactive)

# System: COLO 205 colon
# Test: as above
# Settings: 10 µM unless noted
row,SMILES,growth
1,Fc1ccc(-c2nnc(-c3c(-c4ccc(F)cc4)nc4ncccn34)o2)cc1,104% (inactive)
2,S=c1[nH]nc2sc3ccccc3n12,104% (inactive)
3,Clc1ccc2nc(Cl)c3ccccc3c2c1,78.3% (inactive)
4,CCOC(Cc1c(N)[nH]c(=S)[nH]c1=O)OCC,105% (inactive)
5,COc1ccc(-c2nnc(COc3ccc(NC(=O)Nc4cc(C(F)(F)F)cc(C(F)(F)F)c4)cc3F)o2)cc1,-40.7% (active)
6,Clc1cccc(Cc2cn3cc(-c4ccccc4)nc3s2)c1,-36.6% (active)
7,ClC1=C(Cl)C(Cl)=C(Cl)C1=C/C=C/c1ccccc1,-90.6% (active)
8,O=[N+]([O-])c1cnc(Sc2ccncn2)c([N+](=O)[O-])c1,-11.8% (active)
9,O=C(N1CCC(CN=c2cc3n(-c4ccc(Cl)cc4)c4ccccc4nc-3cc2Nc2ccc(Cl)cc2)CC1)N1CC1,-59% (active)
10,COc1cc(/C=C2\CCC/C(=C\c3ccc(OCC4CO4)c(OC)c3)C2=O)ccc1OCC1CO1 (centres undefined),33.8% (inactive)
11,COc1ccc(-n2nnc(C(=O)O)c2-c2cc(OC)c(OC)c(OC)c2)cc1,104% (inactive)
12,Nc1nc(N)c([N+](=O)[O-])c(=O)[nH]1,109% (inactive)
13,Oc1[nH]c2ccccc2c1/C=c1/ccc2c(c1)N=C(c1cc(F)cc(F)c1)N=2,96% (inactive)
14,O=c1ccn(C2CCCO2)c(=O)[nH]1 (centres undefined),118% (inactive)
15,COc1ccc2nc3cc(Cl)ccc3c(Nc3cc(C(C)C)c(O)cc3C)c2c1,15.7% (inactive)
16,COc1ccc(-c2cnnn2-c2cc(OC)c3c(c2)OCO3)cc1,-80.4% (active)
17,CC1=CC(=O)C(C(C)=Nc2ccccc2Cl)C(=O)O1 (centres undefined),129% (inactive)
18,O=[P@@]1(c2ccccc2)O[C@H](COCc2ccccc2)[C@@H](OCc2ccccc2)[C@H](OCc2ccccc2)[C@H]1NCc1ccccc1,-57.2% (active)
19,COc1ccc(-c2noc(N)c2-c2cc(OC)c3c(c2)OCO3)cc1,12.4% (inactive)

row,SMILES,growth
1,CN(C)c1nc(-c2ccco2)n2nc(-c3ccco3)cc2n1,116% (inactive)
2,COc1cccc(C2C(C#N)=C(N)Oc3cc(OC)ccc32)c1 (centres undefined),-73.4% (active)
3,c1cnc2ccc3ncccc3c2c1,109% (inactive)
4,O=C(c1ccccc1)c1ccco1,109% (inactive)
5,CCOC(=O)C1=NN(c2ccc(Cl)cc2)C2C3N(c4ccc(Cl)cc4)N=C(C(=O)OCC)N3c3ccccc3N12 (centres undefined),128% (inactive)
6,Cc1cc(NC(=O)c2ccc(N)cc2)ccc1N=Nc1ccc2c(O)c(N=Nc3ccc(Cl)c(S(=O)(=O)O)c3)c(S(=O)(=O)O)cc2c1,117% (inactive)
7,O=C(Nc1cccc(C(F)(F)F)c1)Nc1ccc(OCc2nnc(-c3ccc(Cl)cc3)o2)c(F)c1,66.5% (inactive)
8,CCN1C(=O)c2ccc3c4c(ccc(c24)C1=O)C(=O)N(CCCNCc1ccccc1OC)C3=O,-81.5% (active)
9,C=C1c2c(C)nn(-c3ccc(C#CCOC4OC(CO)C(O)C(O)C4O)cc3)c2N(C)C23C[C@H]1C1(C)c4c(C)nn(-c5ccc(C#CCOC6OC(CO)C(O)C(O)C6O)cc5)c4N(C)C(C)(C[C@H]12)C3 (some centres undefined),8.45% (active)
10,O=C(Nc1ccc(OCc2nnc(-c3ccccc3)o2)c(F)c1)Nc1ccc(Cl)c(C(F)(F)F)c1,-46.3% (active)
11,O=C(/C=C/c1ccccc1Cl)c1ccc(O)cc1,90% (inactive)
12,O=C(Nc1ccncc1)C(=O)c1cn(S(=O)(=O)c2cccc(F)c2)c2ccccc12,106% (inactive)
13,COc1cc(/C=C/C(=O)c2ccc(F)cc2)ccc1OCCCCCOc1cc2c(cc1OC)C(=O)N1CCCC1C=N2 (centres undefined),-72% (active)
14,O=C(/C=C/c1ccc(O)c(O)c1)N1CCN(c2ccc(Cl)cc2)CC1,71.4% (inactive)
15,O=C(OCCBr)c1ccc(Cl)c([N+](=O)[O-])c1,106% (inactive)
16,COc1ccc2c(c1)/C(=C\c1c[nH]c3ccc(F)cc13)C(=O)N2,103% (inactive)
17,Cc1cc(C(=O)O)c(C)cc1C(=O)O,120% (inactive)
18,O=C1/C(=N/O)CCc2ccccc21,100% (inactive)
